Experimental data taken from PubChem BioAssay AID2732 (Emory University Molecular Libraries Screening Center, 2010).
Screen size: about 220,000 compounds; about 8,200 (3.7%) were called active.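 Rule for the calls: active = compounds that reduced the stress-induced luciferase reporter signal by more than about 70% of percent inhibition (limit read from the data); inactive = the rest.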 Only a selection was taken, and actives are over-represented in it overall.

Assay: inhibitors of CHOP promoter induction, primary screen, cell-based, unfolded protein response, luciferase reporter (AID 2732);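 note: 0% = tunicamycin plus vehicle and 100% = wells without tunicamycin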
Details: CHO-K1 CHOP-promoter luciferase, tunicamycin-induced, 15-18 h; at 10 µM; hits give high values

inhibition, inactive:
Cn1nnc(NC(=S)NC(=O)c2ccccc2)n1 17.2%
Cc1[nH]n(-c2ccccc2)c(=O)c1N=Nc1ccccc1C(=O)N1CCCCC1 59.1%
Cc1ccc(-c2noc(CN3CCN(Cc4ccccc4)CC3)n2)cc1 38.4%
CC(=O)c1ccc(S(=O)(=O)N2CCN(C(=O)/C=C/c3ccc4ccccc4n3)CC2)cc1 60%
NC(=O)c1ccc(-c2csnn2)cc1 9.46%
CCOC(=O)c1cn(CC)c2cc(F)c(F)cc2c1=O -15.5%
O=C(Nc1ccccc1F)c1ccccc1-c1ccccc1 1.92%
O=C(Nc1ccc(N2CCOCC2)nc1)c1c(F)cccc1F -6.02%
Cn1c(CC2Sc3ccccc3NC2=O)nnc1SCC(=O)c1ccc(Cl)cc1 (stereo unspecified) 11.3%
COC(=O)c1c(C)oc(C)c1S(=O)(=O)Nc1ccc(C(C)C)cc1 8.63%
CCOc1ccc(-c2nc(N)ncc2-c2ccccc2OC)c(O)c1 16.1%
CCCNC(=O)c1c(N)n(-c2ccc(S(N)(=O)=O)cc2)c2nc3ccccc3nc12 -1.19%
O=C(Nc1nnc(-c2ccco2)o1)c1ccc(S(=O)(=O)N2CCOCC2)cc1 13.2%
Cc1cc(C)nc(NC(=O)/C=C/c2ccc(Cl)cc2)n1 8.16%
O=C(Cc1ccccc1)N1N=C(c2ccncc2)CC1(O)C(F)(F)F (stereo unspecified) 4.37%
Cc1cc2ccccc2n1CCC(=O)O 6.98%
Cc1ccc(OS(=O)(=O)c2ccc(-c3csc(C)n3)s2)c(C)c1 22.5%
O=C(N/N=C\c1cc(Br)c(Br)o1)C1COc2ccccc2O1 (stereo unspecified) 6.22%
CCOc1ccc(NC(=O)CN2CCN(CC(=O)Nc3ccc(OC)cc3)CC2)cc1 34.6%
Cc1nn(-c2ccccc2)c(=O)c2noc(C)c12 1.49%

inhibition, active:
COc1ccc2nc(NC(=O)c3ccc(Br)s3)sc2c1 95.9%
CCc1c(C)sc(NC(=O)c2ccc(Br)o2)c1C(=O)OC 88.9%
CCOC(=O)c1sc(-c2cccc([N+](=O)[O-])c2)cc1N 75.2%
Cc1noc(C)c1CSCC(=O)Nc1nc2ccc(Oc3ccccc3)cc2s1 80.2%
S=C(NCC1COc2ccccc2O1)Nc1ccc(Br)cc1 (stereo unspecified) 81.2%
Cn1cc(/C=C/c2nc3ccccc3c(=O)n2-c2cccc([N+](=O)[O-])c2)c2ccccc21 86%
